Bioassay records as filed in PubChem BioAssay.
SARS PLP yeast = SARS-CoV PLP inhibition in yeast | S. cerevisiae expressing SARS-CoV PLpro, growth rescue | Potency, µM (series often up to 32.9 µM), for the others: at the top dose activity, positive = growth rescue, most hits filed as activators | 0.19% of 330,000 active | AID 485353; calls by dose curve; further: potency means the concentration at half of the fitted maximal effect; 0% is about no effect; nearly all actives have a fitted effect of over 55% in size
Tb PYK inh = inhibitors of Trypanosoma brucei pyruvate kinase; Q57TT1; TbPYK enzyme, Kinase-Glo Plus ATP luminescence, 45 min; Potency, µM (doses to about 76.8 µM), for inactives: at the highest dose activity, negative = inhibition, actives largely listed as inhibitors; 0.12% of 410,000 active; AID 624173; further: potency means the concentration at half of the fitted maximal effect; on the % scale 0 is the no-effect control and ±100 the full control effect; nearly all actives have a fitted effect of over 50% in size
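T. brucei PYK with substrate was exposed to pin-transferred compounds across a concentration series, then started with 130 uM ADP (final). After 45 min at room temperature, Kinase-Glo Plus luminescence was read, normalized and curve-fitted.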
LmPK inh = blocks Leishmania mexicana pyruvate kinase activity. Q27686. purified LmPK, Kinase-Glo ATP luminescence, 1 h. Potency, µM (doses to about 57.5 µM), inactives show at the highest dose activity change, negative = inhibition, hits mostly inhibitors. 0.37% of 290,000 active. AID 1721; further: potency means the concentration at half of the fitted maximal effect; on the % scale 0 is the no-effect control and ±100 the full control effect
Target sequence (Q27686 whole entry, looked up): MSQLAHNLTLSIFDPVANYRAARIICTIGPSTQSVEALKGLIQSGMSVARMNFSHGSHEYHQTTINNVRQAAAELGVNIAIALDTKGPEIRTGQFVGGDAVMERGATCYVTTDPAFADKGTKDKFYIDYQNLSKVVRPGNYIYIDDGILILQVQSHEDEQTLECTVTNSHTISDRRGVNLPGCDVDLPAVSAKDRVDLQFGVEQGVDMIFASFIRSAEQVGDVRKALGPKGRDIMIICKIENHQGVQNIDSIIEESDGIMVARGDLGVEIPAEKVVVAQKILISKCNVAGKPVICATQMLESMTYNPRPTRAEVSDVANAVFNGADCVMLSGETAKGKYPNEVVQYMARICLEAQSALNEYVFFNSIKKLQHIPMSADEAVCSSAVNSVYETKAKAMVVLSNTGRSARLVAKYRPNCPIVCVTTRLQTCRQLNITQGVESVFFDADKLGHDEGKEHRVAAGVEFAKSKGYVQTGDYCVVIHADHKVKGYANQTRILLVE
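Pyruvate kinase activity monitored as ATP production (luciferase luminescence). Conditions: 0.1 nM enzyme, 0.5 mM PEP, 0.1 mM ADP, 1 h, RT; normalized against uninhibited and no-enzyme wells.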
CHX counter = counter-screen hit for Shiga toxin inhibitors, cycloheximide. cell reporter, cycloheximide protein synthesis inhibition counterscreen. max response, %. 12% of 300,000 active. AID 2314; in the data active means max response mostly above about 13%, no sharp cut-off; inactive means mostly below about 14%; further: read at 38.3 µM for the half of the compounds with a filed dose; 0% is about no effect
NS1 function inh = inhibitors of influenza NS1 protein function | AID 2326 | Potency, µM (doses to about 46.1 µM), without a hit: top-dose activity, positive = more growth | 0.4% of 270,000 active; calls by dose curve; further: potency means the concentration at half of the fitted maximal effect; actives are rising curves; nearly all actives have a fitted effect of over 50% in size
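A cell-based growth assay was used: compounds that relieve NS1-induced slow growth of budding yeast raise OD600. Assay medium was yeast nitrogen base with ammonium sulphate and -URA supplement, pH 6.0, with 2% galactose.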
Shiga inhibitor = inhibitors of Shiga toxin in Vero cells. Vero cells, Shiga toxin protein synthesis inhibition reporter. inhibition, % at 38.7 µM. 9.2% of 290,000 active. AID 2315; in the data active means inhibition mostly above about 28%, no sharp cut-off; inactive means mostly below about 43%; further: 0% is about no effect
An asterisk follows results filed as active; ? = inconclusive; . = no result shown; [ ] = remark or other dose. The sample as a whole holds a higher share of hits than the screen did. Unless noted, the call rests on the fitted dose curve; in most records, active means well fitted curve in the direction sought with a large enough effect; inconclusive means small, poorly fitted or top-dose-only effect, or another doubt; inactive means no such curve, though single readings can be large; an effect the other way counts as inactive or inconclusive.

SMILES	SARS PLP yeast	Tb PYK inh	LmPK inh	CHX counter	NS1 function inh	Shiga inhibitor
CCCc1ccc(C(=O)NNc2ccc(F)cc2)cc1	-3%	3%	0%	17*	-55%	35
COc1ccccc1N=Cc1c(C)c(C#N)c2[nH]c3ccccc3n2c1=O	0%	2%	2%	18*	1%	36
Cc1c(C(=O)Nc2ccc(C(C)C)cc2)sc2nc[nH]c(=O)c12	.	9%	.	.	.	.
O=C(COC(=O)c1cccs1)NCc1ccco1	-2%	-17%	4%	-2	-6%	39
COc1ccc(NC(=O)c2cc(S(=O)(=O)N3CCOCC3)ccc2C)cc1S(=O)(=O)N1CCCCC1	.	-3%	.	.	.	.
COc1cccc2c(=O)n(CC(=O)NC3CCCC3)ccc12	8%	-4%	-1%	24*	-29%	49
CCCC(=O)N(Cc1cc2cc(OC)ccc2[nH]c1=O)c1ccc(OC)cc1	.	0%	.	.	.	.
COC(=O)c1ccc(/C=N/Nc2nc(-c3ccc(C)cc3)cs2)cc1	29%	-11%	1%	-2	-19%	2
O=C/C(=C\Nc1ccc(Br)cc1)c1nc2ccccc2o1	1%	5%	5%	-4	1%	4
Cc1cc(C)c(C(=O)COC(=O)c2cccnc2Cl)c(C)c1	-1%	-7%	-1%	56*	.	90*
Cn1c(Oc2ccc(Cl)cc2)nc2c1c(=O)n(Cc1ccc(F)cc1)c(=O)n2C	.	-1%	.	.	.	.
COc1ccc(C(=O)COc2ncnc3cc(Cl)ccc23)cc1	1%	3%	5%	2	1%	17
O=C(N/N=C\c1ccc(F)cc1)c1ccc(F)cc1	-3%	2%	13%[11.5 µM]	47*	.	75*
CCCCOC(=O)c1ccc(Nc2nc3ccccc3c3nnc(C)n23)cc1	.	4%[15.4 µM]	.	.	.	.
CCOc1cccc(NC(=O)C(Cc2cccs2)c2nn[nH]n2)c1 (configuration not stated)	0%	.	1%	2	-2%	-4
O=C(CN1C(=O)CCC1=O)Nc1nc2c(F)cc(F)cc2s1	.	2%	.	.	.	.
Cc1c(Br)c([N+](=O)[O-])nn1CCCC(=O)Nc1sc2c(c1C#N)CCC2	5%	?	7%	-4	2%	-6
CC(C)(C)OC(=O)N[C@@H](Cc1ccccc1)[C@H](O)c1ccco1	0%	-6%	8%	20*	7%	40
Oc1ccc(/C=N/N=C(c2ccccc2)c2ccccc2)c(O)c1O	-4%	?	2%	18*	-4%	27
CCN1CCN(c2nc(-c3ccccc3)nc3ccccc23)CC1	-14%	-4%	-2%	-3	-8%	-15
O=[N+]([O-])c1ccc(N2CCCCC2)cc1	1%	-12%	-4%	27*	5%	45
O=C(Nc1nc2c(Br)cccc2s1)C1CC1	-33%	-6%	1%	18*	-100%	11
O=C(O)c1cc(=O)c2cc(Cl)ccc2[nH]1	.	.	.	9	.	-6
CN(C)S(=O)(=O)c1cc(NC(=O)CN2CCc3ccccc32)ccc1Cl	-1%	-7%	13%	30*	.	28
COc1ccc2c(C(=S)N(C)CC(=O)O)cccc2c1C(F)(F)F	.	-7%	.	.	.	.
SMILES	SARS PLP yeast	Tb PYK inh	LmPK inh	CHX counter	NS1 function inh	Shiga inhibitor
COc1ccc(/C=C/C(=O)Oc2cccc(/C=N/NC(=O)c3cccc(F)c3)c2)cc1	-20%	-15%	1%	95*	8%	129*
COc1cc(OC)cc(-c2nnc(SCc3c(F)cccc3Cl)o2)c1	?	-11%	2%	44*	-30%	81*
C=C(C)CSc1nc2nc(C)c(Br)cc2[nH]1	-15%	.	-2%	30*	-25%	81*
CCC/C(=N\NC(=O)c1csc(C)c1C)c1cccs1	8%	-3%	7%	36*	-4%	84*
CCOC(=O)c1cnn2c(C)cc(-c3ccc(F)cc3)nc12	5%	-8%	1%	33*	-19%	53
O=C(CC1C[C@H](C(=O)N2CCCCC2)[C@@]2(CCc3ccccc3)c3[nH]c4ccccc4c3CCN2C1=O)NCCc1ccccn1 (some centres not stated)	.	-1%	.	.	.	.
COC(=O)Cc1nc(Nc2ccccc2)sc1C	-6%	-13%	6%	12*	-47%	10
Cn1c(SCC(=O)C(C)(C)C)nnc1-c1ccncc1	10%	-1%	-2%	-4	8%	-14
Cc1ccccc1OCC(=O)OCc1cc(=O)n2nc(C3CC3)sc2n1	.	3%	.	.	.	.
CC1=NN(c2nc(-c3ccccc3)cs2)C(=O)C1	1%	-5%	-2%	16*	23%	24
O=C(c1ccc(F)cc1)n1nc(-c2ccccc2)nc1NCc1ccco1	.	-3%	.	.	.	.
COC(=O)C1CCN(S(=O)(=O)c2ccc(N3CCCCS3(=O)=O)cc2)CC1	.	1%	.	.	.	.
COc1cccc(C(=O)CC(C#N)c2ccc(F)cc2)c1 (configuration not stated)	-1%	0%	1%	12	-2%	26*
O=C(COC(=O)C1CC1)Nc1ccc(Cl)cc1Cl	-5%	-6%	.	.	.	.
COc1ccc(NC(=O)CCl)cn1	13%	.	4%	-2	-8%	11
CCCCn1nc(NC(=O)c2cccc(Cl)c2)c2cc3cccc(C)c3nc21	.	-1%	.	.	.	.
Cc1cc(C)n(-c2nc(NCC(C)O)c3c4c(sc3n2)CCCC4)n1 (configuration not stated)	-3%	2%	10%	16*	-117%	32
O=[N+]([O-])c1ccc(O)c(C=Nc2ccc3nc(-c4ccccc4)[nH]c3c2)c1	-41%	0%	-21%	28*	-28%	70*
Cc1c(C(=O)NCc2ccc(F)cc2)sc2nc(-c3ccccc3)cn12	.	-12%	.	.	.	.
O=[N+]([O-])c1cc2c(c([N+](=O)[O-])c1)Nc1ccccc1O2	.	-4%	.	.	.	.
Nc1cc(-c2cccc([N+](=O)[O-])c2)[nH]n1	-2%	0%	3%	16*	9%	2
COc1ccc(C(=O)NC(C)CCc2ccccc2)cc1 (configuration not stated)	-1%	-4%	0%	19*	-10%	.
COc1ccc(-c2nnc(SCC(=O)c3[nH]c(C)c(C(C)=O)c3C)o2)cc1	-3%	0%	2%	8	-8%	-5
CSc1ccc(C2NN=C(c3ccccc3)S2)cc1 (configuration not stated)	.	-27%	.	.	.	.
